Measured values: PubChem BioAssay (NCATS)
“And” between values parts separate entries of the source, which are not always exact repeats. Identical values can stand only once. Records with an inconclusive call do not appear. The source made the active and inactive calls. Unless noted, the call rests on the fitted dose curve; in most records, active means well fitted curve in the direction sought with a large enough effect; inconclusive means small, poorly fitted or top-dose-only effect, or another doubt; inactive means no such curve, though single readings can be large; an effect the other way counts as inactive or inconclusive.

Assays:
[1] = Cellular Toxicity (caspase-3) HepG2 (AID 654);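 further: cells exposed to compound for 16 hours before reading; 0% = DMSO alone and 100% = caspase signal from 100 µM tamoxifen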
Procedure, shortened: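 qHTS, HepG2, 1500 cells/well, complete medium; cpd 16 h 37 °C; Caspase-Glo 3/7, 20 min RT; lum. Norm: DMSO vs 100 uM tamoxifen; AC50 Hill fit.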

[2] = Cellular Toxicity (caspase-3) Jurkat (AID 655);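 further: cells exposed to compound for 16 h at 37 °C before reading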
Procedure, shortened: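 Jurkat cells (5000/well) in complete medium were treated with compounds for 16 hr at 37 °C, then Caspase-Glo 3/7 luminescence was read after 20 min at room temperature. Data normalized to DMSO (basal) and 100 uM tamoxifen (100%); AC50 from Hill fit.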

[3] = Cellular Toxicity (caspase-3) HUV-EC-C (AID 656);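 further: 0% = DMSO basal and 100% = 100 µM tamoxifen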
Procedure, shortened: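 HUV-EC-C endothelial cells, 1000/well, were pre-incubated 5 hr at 37°C, then exposed to compounds for 16 hr at 37°C. Caspase-Glo 3/7 luminescence was read after 20 min at room temperature. AC50 came from Hill fits, normalized to DMSO and 100 uM tamoxifen.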

[4] = Cellular Toxicity (caspase-3) SHSY5Y (AID 657)
Procedure, shortened: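 SH-SY5Y human neuroblastoma cells (1500/well) were treated with compounds for 16 h at 37 °C, then Caspase-Glo 3/7 luminescence was read after 1 h at room temperature. Data normalized to DMSO and 10 uM staurosporine; AC50 from Hill fits.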

[5] = Cellular Toxicity (caspase-3) BJ (AID 658);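 further: 0% = DMSO basal and 100% = 10 µM staurosporine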
Procedure, shortened: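 BJ human foreskin fibroblasts, 1000 cells/well, treated 16 hours at 37 °C in complete medium; caspase 3/7 activity by Caspase-Glo luminescence after 1 hr at room temperature. Normalized to DMSO and 10 uM staurosporine; AC50 from Hill fits.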

[6] = Cellular Toxicity (caspase-3) MRC-5 (AID 659);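 further: 0% = DMSO basal and 100% = 10 µM staurosporine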
Procedure, shortened: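 MRC-5 human normal lung fibroblasts, 1500 cells/well, treated 16 h at 37 °C in complete medium. Caspase 3/7 measured by Caspase-Glo luminescence after 1 h at room temperature. Normalized to DMSO and 10 uM staurosporine; AC50 from Hill fit.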

[7] = Cellular Toxicity (caspase-3) Mesangial (AID 660);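 further: combined caspase 3 and 7 activity read by Caspase-Glo luminescence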
Procedure, shortened: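 Concentration-response qHTS: compound-induced rise in caspase 3/7 luminescence in human mesangial cells after 16 h, normalized to DMSO and 100 uM tamoxifen controls.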

[8] = Cellular Toxicity (caspase-3) SK-N-SH (AID 661);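 further: 0% = DMSO basal and 100% = 10 µM staurosporine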
Procedure, shortened: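 Caspase 3/7 activation is measured as a luminescence increase from aminoluciferin released by substrate cleavage in SK-N-SH cells after 16 hr compound treatment; values are AC50 from concentration-response curves.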

[9] = Cellular Toxicity (caspase-3) H-4-II-E (AID 663);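 further: 0% = DMSO basal and 100% = 100 µM tamoxifen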
Procedure, shortened: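 Rat hepatoma H-4-II-E cells (1500/well) plated 5 hr, then exposed to compound titrations for 16 hr at 37 °C. Caspase-Glo 3/7 luminescence read after 20 min at RT; data normalized to DMSO and 100 uM tamoxifen, AC50 from Hill fits.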

[10] = Cellular Toxicity (caspase-3) Hek293 (AID 664);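 further: cells exposed to compound for 16 h at 37 °C before readout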
Procedure, shortened: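 Activation of caspase-3/7 is measured as increased luminescence from cleaved peptide-aminoluciferin substrate in HEK293 cells treated 16 hours at 37 °C. AC50 values come from Hill-equation fits of concentration-response data.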

[11] = Cellular Toxicity (caspase-3) N2a (AID 665);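 further: compound exposure lasted 16 h at 37 °C before readout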
Procedure, shortened: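 Plated mouse neuroblastoma N2a cells received titrated compounds for 16 h in complete medium. Caspase activity was then detected with a peptide-aminoluciferin luminescent reagent.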

[12] = Cellular Toxicity (caspase-3) NIH 3T3 (AID 666);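 further: caspase signal read after 16 h compound exposure; 0% = DMSO basal and 100% = 100 µM tamoxifen stimulation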
Procedure, shortened: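 Concentration-response qHTS in NIH 3T3 mouse fibroblasts scores caspase-3/7 activation as rising luminescence after 16 hr compound exposure. Signals are scaled between DMSO-only and 100 uM tamoxifen.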

[13] = Cellular Toxicity (caspase-3) Renal Proximal Tubule (AID 667);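 further: cells exposed to compound for 16 hours at 37 °C before detection; 0% = DMSO basal and 100% = 10 µM staurosporine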
Procedure, shortened: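 Primary rat proximal tubule cells, 1000/well, 5 h plating at 37 °C, then compound 16 h at 37 °C. Caspase-Glo 3/7 reagent, 1 h RT, luminescence. Normalized to DMSO (basal) and 10 uM staurosporine (100%); Hill-fit AC50.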

[14] = Cell Viability - LYMP2-001 (AID 921);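 further: series mostly up to about 92 µM; 0% = DMSO only and full inhibition = tetraoctylammonium bromide control wells; nearly all actives have a fitted effect of over 70% in size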
Procedure, shortened: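 Human lymphoblastoid cells (Coriell), 2500 per well, were preincubated 5 hr at 37 C, then exposed to compounds in complete medium for 24 hr at 37 C. Cellular ATP was read by CellTiter-Glo luminescence; AC50 from Hill fits of concentration-response data.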

[15] = MultiTox-Fluor Cytotoxicity Assay - LYMP1-001 - Dead Cells (AID 946);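 further: 0% = DMSO and 100% = tetraoctylammonium bromide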
Procedure, shortened: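 In this qHTS, 15 uM tetraoctylammonium bromide defined 100% and DMSO defined basal activity. Lymphoblastoid cells (LYMP1-001, 2500 per well) received compound for 16 hr at 37 C before a fluorogenic dead-cell substrate readout at 485/520 nm.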

[16] = qHTS assay for small molecule agonists of the antioxidant response element (ARE) signaling pathway measured by Nrf2-dependant transcriptional activity (AID 720636; active means well fitted curve in the direction sought with a large enough effect in the repeat runs; an effect the other way counts as inactive or inconclusive;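 further: HepG2 cells with an ARE-driven luciferase reporter; % of control where 0% means no effect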)
Procedure, shortened: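 ONE-Glo luminescence, read 30 min after reagent addition at room temperature, reflected ARE reporter activity in HepG2 cells that had been incubated with compound for 16 hr at 37 C in 1% dialyzed FBS.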

[17] = qHTS assay for small molecule antagonists of the retinoid-related orphan receptor gamma (ROR-gamma) signaling pathway - cell viability counter screen (AID 720652; active means well fitted curve in the direction sought with a large enough effect in the repeat runs; an effect the other way counts as inactive or inconclusive;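 further: CHO reporter cells with doxycycline-induced ROR-gamma expression; series mostly up to about 92 µM; compound exposure lasted 16 hr before ATP read; on the % scale 0 is the no-effect control and ±100 the full control effect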)
Procedure, shortened: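 Cytotoxicity is quantified via intracellular ATP (CellTiter-Glo luminescence) in doxycycline-induced CHO ROR response element-luciferase reporter cells treated with compound for 16 hr at 37 C, 5% CO2.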

[18] = qHTS assay for small molecule agonists of the antioxidant response element (ARE) signaling pathway measured by Nrf2-dependant transcriptional activity - cell viability counter screen (AID 720653; active means well fitted curve in the direction sought with a large enough effect in the repeat runs; an effect the other way counts as inactive or inconclusive; further: on the % scale 0 is the no-effect control and ±100 the full control effect); settings: ARE-bla HepG2 viability, CellTiter-Glo ATP luminescence, 16 h; stronger effect = lower value
Procedure, shortened: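 ARE-bla HepG2 cells treated with compounds for 16 h at 37C; this counter screen measures viability as intracellular ATP by CellTiter-Glo luminescence after 30 min at room temperature.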

[19] = qHTS assay for cell viability of HEK293 cells (AID 743288); settings: ATP luminescence (CellTiter-Glo), 18 h, stronger effect = lower value; further: on the % scale 0 is the no-effect control and ±100 the full control effect; nearly all actives have a fitted effect of over 50% in size
Procedure, shortened: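 Parental HEK293 cells were seeded at 2,000 cells/well, rested at least 5 h at 37 C, then exposed to compounds in DMSO for 18 h at 37 C. Viability was read as ATP-dependent luciferase luminescence after 30 min at room temperature.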

[20] = qHTS assay for cell viability of the p53RE-bla HCT-116 cell line (AID 743292); further: potency means the concentration at half of the fitted maximal effect; nearly all actives have a fitted effect of over 55% in size
Procedure, shortened: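 After plating at 4,000 cells per well and a 5 h rest at 37 C, HCT-116 cells carrying p53RE-bla received test chemicals in DMSO. Sixteen hours later at 37 C, CellTiter-Glo was added and luminescence recorded following 30 min at room temperature.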

CC(C)(c1cc(Br)c(O)c(Br)c1)c1cc(Br)c(O)c(Br)c1
active: Potency [20] 44.7 µM
inactive: outcome [1] | outcome [2] | outcome [3] | outcome [4] | outcome [5] | outcome [6] | outcome [7] | outcome [8] | outcome [9] | outcome [10] | outcome [11] | outcome [12] | outcome [13] | outcome [14] | outcome [15] | outcome [16] | outcome [17] | max response [18] 4.4% and -1.06% and -0.187% | max response [19] 5.04% and -1.46% and -3.35%
